The target of test [1] is Bile acid receptor (Homo sapiens) (UniProt Q96RI1). In words: ATG_IR1_CIS: Attagene CIS-FACTORIAL HepG2 Assay for human Nuclear Receptor Subfamily 1 Group H Member 4 (NR1H4), IR1 submotif (AID 2282946; active = hit-call score of the fitted dose curve at least 0.9, where 1 is the maximum; inactive = score below 0.9). The settings on record: IR1 reporter transcription, actives raise or lower the signal. The essentials:
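HepG2 cells transiently transfected with multiple cis-promoter-driven reporter units to measure endogenous transcription factor activity; 24 h exposure. Reporter mRNA read by RT-PCR, FAM labelling, HpaI digestion and capillary electrophoresis. Bidirectional fit versus DMSO.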

The target of test [2] is Hypoxia-inducible factor 1-alpha (Homo sapiens) (UniProt Q16665). The test is described as follows: ATG_HIF1a_CIS: Attagene CIS-FACTORIAL HepG2 Assay for human Hypoxia Inducible Factor 1 (HIF1A) (AID 2282951; active = hit-call score of the fitted dose curve at least 0.9, where 1 is the maximum; inactive = score below 0.9). The settings on record: HepG2 Attagene cis-factorial HIF1a reporter transcription; actives raise or lower the signal. The procedure, abridged:
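HepG2, transient cis-reporter library, 24 h dosing. RNA → RT (oligo dT) → PCR → 6-FAM primer extension → HpaI → CE. Bidirectional curve fit vs DMSO.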

The target in test [3] is Nuclear receptor subfamily 1 group I member 3 (Homo sapiens) (UniProt Q14994). The test is described as follows: ATG_CAR_TRANS: Attagene TRANS-FACTORIAL HepG2 Assay for human Constitutive Androstane Receptor (CAR) (AID 2282969).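 Note: activators raise reporter mRNA above DMSO so AC50 marks induction.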 The settings on record: HepG2 Attagene TRANS-FACTORIAL CAR reporter. The procedure, abridged: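 HepG2 cells transiently transfected with GAL4-UAS reporter units; TRANS format reads activity of exogenous chimeric NR-Gal4 protein. After 24 h dosing, reporter mRNA quantified by RT-PCR, 6-FAM labelling and capillary electrophoresis; gain of signal fitted against DMSO.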

In test [4] the target is Glucocorticoid receptor (Homo sapiens) (UniProt P04150). The test is described as follows: ATG_GR_TRANS: Attagene TRANS-FACTORIAL HepG2 Assay for human Glucocorticoid Receptor (GR) (AID 2282978).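 Note: activators score as hits since higher reporter transcript over DMSO is fitted.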 The conditions noted are these: HepG2 Attagene TRANS GR reporter, mRNA transcription. The procedure, abridged: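 Multiplexed TRANS reporter system, HepG2; 24 h exposure; RNA → oligo(dT) RT → reporter-specific PCR → 6-FAM primer extension → HpaI cut → CE fluorescence. Gain-of-signal vs DMSO.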

Test [5] has as its target Bile acid receptor (Homo sapiens) (UniProt Q96RI1). The test is described as follows: ATG_FXR_TRANS: Attagene TRANS-FACTORIAL HepG2 Assay for Farnesoid X Receptor (FXR) (AID 2282979).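 Note: hits raise reporter mRNA above DMSO so AC50 marks FXR activation.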 The settings on record: HepG2 Attagene TRANS FXR-GAL4 reporter transcription. The procedure, abridged: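 Chimeric FXR-GAL4 activity in transiently transfected human HepG2 liver cells is scored as induction of reporter mRNA after 24 h of dosing. Detection uses RT-PCR with fluorescent labelling and capillary electrophoresis, with DMSO serving as baseline.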

The target of test [6] is human Peroxisome Proliferator-activated Receptor alpha (PPARa), PPARA (gene 5465) (UniProt Q07869). The test is described as follows: ATG_PPARa_TRANS: Attagene TRANS-FACTORIAL HepG2 Assay for human Peroxisome Proliferator-activated Receptor alpha (PPARa) (AID 2283001). The procedure, abridged:
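HepG2 cells transiently transfected with multiplexed GAL4-UAS reporters driven by exogenous chimeric NR-Gal4 proteins; reporter mRNA measured after 24 h dosing. Read-out by RT-PCR, 6-FAM labelling, HpaI digestion and capillary electrophoresis; gain of signal versus DMSO.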

For test [7], the target named is human Peroxisome Proliferator-activated Receptor delta (PPARd), PPARD (gene 5467) (UniProt Q03181). The test is described as follows: ATG_PPARd_TRANS: Attagene TRANS-FACTORIAL HepG2 Assay for human Peroxisome Proliferator-activated Receptor delta (PPARd) (AID 2283002). The essentials:
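HepG2 cells transiently transfected with GAL4-UAS multiplexed reporter units driven by exogenous chimeric NR-GAL4 proteins; 24 h compound exposure. Reporter mRNA measured by RT-PCR, 6-FAM primer extension, HpaI digestion and capillary electrophoresis; gain of signal fitted relative to DMSO.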

The target of test [8] is human Thyroid Receptor alpha (THRa1), THRA (gene 7067) (UniProt P10827). In words: ATG_THRa1_TRANS: Attagene TRANS-FACTORIAL HepG2 Assay for human Thyroid Receptor alpha (THRa1) (AID 2283014). The procedure, abridged: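 First, HepG2 cells receive multiple GAL4-UAS reporter units and the chimeric receptor. They are then dosed for 24 h, after which RNA is reverse-transcribed, amplified, labelled, HpaI-cut and sized by capillary electrophoresis; gain relative to DMSO is scored.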

The nature of test [9]: TOX21_p53_BLA_p3_viability: Viability Assessment in the Tox21 HCT-116 p53 Agonism Beta-lactamase Assay, Phase 3 (AID 2283593).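 Note: cells exposed to compound for 16 h before reading.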 The essentials: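 HCT116 cells, 4000/well, dosed 5 h after plating by pin transfer (217-fold dilution from DMSO stock) and incubated 16 h at 37C, 5% CO2. Viability read as ATP luminescence with CellTiter-Glo after 30 min at room temperature.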
Test [10] can be described thus: ACEA_ER_AUC_viability: ACEA Biosciences xCELLigence Real-Time Cell Analysis on Estrogen Receptor Agonism for Viability (AID 2283782).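 Note: continuous compound exposure with impedance area under curve over 80 h; hit means loss of impedance signal meaning reduced cell growth or viability.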 The essentials: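 T47D cells preconditioned in phenol red-free RPMI with charcoal-stripped FBS, then dosed with 8-point 1:4 series from 100 uM (up to 0.5% DMSO). Impedance monitored up to ~80 h; area-under-curve loss versus DMSO taken as viability.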

The nature of test [11]: ATG_M_19_TRANS: Attagene TRANS-FACTORIAL HepG2 Assay for M19 Transcription Factor (Internal Marker) (AID 2282974). The conditions noted are these: HepG2 Attagene TRANS-FACTORIAL M19 internal marker reporter. The procedure, abridged: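 After transfection of HepG2 with GAL4-UAS-driven reporter constructs, cells are dosed for 24 h. Total RNA is reverse-transcribed, reporter sequences PCR-amplified and labelled, then HpaI-digested and sized by capillary electrophoresis.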

For test [12], the target named is Peroxisome proliferator-activated receptor gamma (Homo sapiens) (UniProt P37231). The test is described as follows: ATG_PPARg_TRANS: Attagene TRANS-FACTORIAL HepG2 Assay for human Peroxisome Proliferator-activated Receptor-gamma (PPARg) (AID 2283007). The essentials:
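Human hepatoma HepG2, transient MRTU transfection, 24 h treatment. mRNA reporter signal by RT-PCR plus capillary electrophoresis, fluorescence detection; fitted for increase over DMSO negative control.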

In test [13] the target is human RAR-related Orphan Receptor beta (RORb), RORB (gene 6096) (UniProt Q92753). In words: ATG_RORb_TRANS: Attagene TRANS-FACTORIAL HepG2 Assay for human RAR-related Orphan Receptor beta (RORb) (AID 2283010). The procedure, abridged:
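HepG2 cells transiently transfected with GAL4-UAS reporter units expressing chimeric NR-Gal4 protein; reporter mRNA measured 24 h after dosing by RT-PCR, 6-FAM labelling and capillary electrophoresis. Gain-of-signal fitted relative to DMSO baseline.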

The target of test [14] is human Vitamin D Receptor (VDR), VDR (gene 7421) (UniProt P11473). In words: ATG_VDR_TRANS: Attagene TRANS-FACTORIAL HepG2 Assay for human Vitamin D Receptor (VDR) (AID 2283022). The procedure, abridged: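 Fluorescence of labelled reporter cDNA fragments, resolved by capillary electrophoresis, gives mRNA induction after 24 h treatment of HepG2 cells carrying transfected Gal4-fusion reporter units. Activity is fitted in the positive direction with DMSO as baseline.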

Test [15] is described as follows: TOX21_p53_BLA_p4_viability: Viability Assessment in the Tox21 HCT-116 p53 Agonism Beta-lactamase Assay, Phase 4 (AID 2283597).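 Note: hits lower the luminescence signal meaning cytotoxicity.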 The procedure, abridged: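 Compound exposure of HCT116 cells lasts 16 h at 37C, 5% CO2, with DMSO stocks diluted 217-fold. Cellular ATP is then quantified by CellTiter-Glo luminescence after 30 min at room temperature.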
Test [16] can be described thus: ATG_PPRE_CIS: Attagene CIS-FACTORIAL HepG2 Assay for human Peroxisome Proliferator-activated Response Element (PPRE) (AID 2282958; active = hit-call score of the fitted dose curve at least 0.9, where 1 is the maximum; inactive = score below 0.9). The settings on record: HepG2 PPRE cis-element reporter, Attagene transcription factor profiling; actives raise or lower the signal. The procedure, abridged: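 Transcript-level reporter induction in transfected HepG2 cells after 24 h chemical exposure, quantified by fluorescence from RT-PCR products separated by capillary electrophoresis.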

Test [17] addresses Oxysterols receptor LXR-alpha (Homo sapiens) (UniProt Q13133). The test is described as follows: ATG_LXRa_TRANS: Attagene TRANS-FACTORIAL HepG2 Assay for human Liver X Receptor alpha (LXRa) (AID 2282980). The conditions noted are these: HepG2 Attagene TRANS reporter, LXRa transactivation. The procedure, abridged:
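Transient HepG2 transfectants, 24 h dosing, RT-PCR/CE mRNA reporter quantitation; gain-of-signal vs DMSO.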

Test [18] addresses Nuclear receptor subfamily 4 group A member 2 (Homo sapiens) (UniProt P43354). In words: ATG_NURR1_TRANS: Attagene TRANS-FACTORIAL HepG2 Assay for human Nuclear Receptor Related Protein 1 (NURR1) (AID 2282985). The settings on record: HepG2 Attagene TRANS reporter, mRNA readout. The essentials: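 HepG2 cells transiently transfected with NURR1-Gal4 chimera and GAL4-UAS reporter units; after 24 hr compound exposure, reporter mRNA quantified by RT-PCR and capillary electrophoresis; gain of signal fitted against DMSO.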

Test [19] has as its target human RAR-related Orphan Receptor gamma (RORg), RORC (gene 6097) (UniProt P51449). In words: ATG_RORg_TRANS: Attagene TRANS-FACTORIAL HepG2 Assay for human RAR-related Orphan Receptor gamma (RORg) (AID 2283011). The procedure, abridged: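 Activity is scored as increase in GAL4-UAS reporter mRNA over DMSO, detected by fluorescent RT-PCR and capillary electrophoresis in HepG2 cells transiently expressing a RORg-Gal4 chimera, 24 h after dosing.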

A short description of test [20]: ATG_GAL4_TRANS: Attagene TRANS-FACTORIAL HepG2 Assay for GAL4 (Internal Marker) (AID 2282976). The settings on record: HepG2 Attagene TRANS GAL4 internal marker reporter. The procedure, abridged: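 Fluorescence from capillary electrophoresis of labelled RT-PCR products quantifies reporter mRNA induction after 24 h dosing of HepG2 cells carrying transfected GAL4-UAS reporter transcription units. Vehicle DMSO serves as baseline.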

Inconclusive results are not listed. Calls of active or inactive are those of the source. Rule for the calls, unless noted: active = hit-call score of the fitted dose curve at least 0.9, where 1 is the maximum; inconclusive = response in the unintended direction; inactive = score below 0.9.

Sequence of human Peroxisome Proliferator-activated Receptor delta (PPARd), PPARD (gene 5467) (Q03181 whole entry, looked up, the tested form may be a part): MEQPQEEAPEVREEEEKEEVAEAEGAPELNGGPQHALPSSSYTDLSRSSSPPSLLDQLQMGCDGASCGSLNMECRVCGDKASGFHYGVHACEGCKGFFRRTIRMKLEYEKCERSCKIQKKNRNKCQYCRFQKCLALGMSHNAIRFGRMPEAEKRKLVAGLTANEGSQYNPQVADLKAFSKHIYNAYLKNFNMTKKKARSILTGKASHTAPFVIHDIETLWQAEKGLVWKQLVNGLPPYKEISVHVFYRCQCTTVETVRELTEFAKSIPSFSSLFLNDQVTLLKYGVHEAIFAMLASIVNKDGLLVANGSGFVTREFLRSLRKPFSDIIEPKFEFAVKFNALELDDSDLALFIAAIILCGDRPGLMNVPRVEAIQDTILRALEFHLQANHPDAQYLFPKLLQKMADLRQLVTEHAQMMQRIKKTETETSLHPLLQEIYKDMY
Sequence of human Peroxisome Proliferator-activated Receptor alpha (PPARa), PPARA (gene 5465) (Q07869 whole entry, looked up, the tested form may be a part): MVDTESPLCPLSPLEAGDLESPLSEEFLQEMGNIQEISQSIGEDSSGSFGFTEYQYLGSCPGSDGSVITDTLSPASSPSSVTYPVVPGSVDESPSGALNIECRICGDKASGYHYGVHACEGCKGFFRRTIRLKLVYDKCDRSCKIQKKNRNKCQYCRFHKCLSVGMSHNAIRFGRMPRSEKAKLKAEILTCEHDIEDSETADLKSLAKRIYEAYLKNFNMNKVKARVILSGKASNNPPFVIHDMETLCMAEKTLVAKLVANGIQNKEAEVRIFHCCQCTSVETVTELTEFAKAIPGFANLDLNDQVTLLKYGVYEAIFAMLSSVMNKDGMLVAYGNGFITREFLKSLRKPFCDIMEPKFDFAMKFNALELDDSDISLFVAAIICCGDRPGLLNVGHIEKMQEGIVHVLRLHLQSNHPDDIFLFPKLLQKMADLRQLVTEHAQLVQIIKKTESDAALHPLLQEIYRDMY
Sequence of Oxysterols receptor LXR-alpha (Homo sapiens) (Q13133 whole entry, looked up): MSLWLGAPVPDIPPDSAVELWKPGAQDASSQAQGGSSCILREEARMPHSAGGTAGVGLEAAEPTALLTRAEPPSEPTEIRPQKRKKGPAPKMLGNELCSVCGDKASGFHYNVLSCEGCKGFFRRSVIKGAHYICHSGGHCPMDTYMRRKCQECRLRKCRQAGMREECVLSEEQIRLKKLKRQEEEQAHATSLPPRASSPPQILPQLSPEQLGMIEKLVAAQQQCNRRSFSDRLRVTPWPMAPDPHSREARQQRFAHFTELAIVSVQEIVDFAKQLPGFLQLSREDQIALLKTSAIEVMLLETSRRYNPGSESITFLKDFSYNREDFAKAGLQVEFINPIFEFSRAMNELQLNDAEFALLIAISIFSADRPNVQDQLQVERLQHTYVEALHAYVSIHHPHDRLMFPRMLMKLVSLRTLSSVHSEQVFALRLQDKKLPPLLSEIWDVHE
Sequence of human Vitamin D Receptor (VDR), VDR (gene 7421) (P11473 whole entry, looked up, the tested form may be a part): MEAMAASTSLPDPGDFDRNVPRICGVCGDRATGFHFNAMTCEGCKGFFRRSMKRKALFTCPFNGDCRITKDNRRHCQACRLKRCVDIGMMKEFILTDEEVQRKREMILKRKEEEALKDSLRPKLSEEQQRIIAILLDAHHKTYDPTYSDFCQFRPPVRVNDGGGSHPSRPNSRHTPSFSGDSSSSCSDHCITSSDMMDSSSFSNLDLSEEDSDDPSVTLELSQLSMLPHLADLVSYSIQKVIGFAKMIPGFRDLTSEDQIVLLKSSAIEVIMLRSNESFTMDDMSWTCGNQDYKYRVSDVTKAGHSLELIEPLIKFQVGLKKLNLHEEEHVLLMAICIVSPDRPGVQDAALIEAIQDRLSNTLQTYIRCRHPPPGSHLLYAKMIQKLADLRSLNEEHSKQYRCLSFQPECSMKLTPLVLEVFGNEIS
Sequence of Nuclear receptor subfamily 1 group I member 3 (Homo sapiens) (Q14994 whole entry, looked up, the tested form may be a part): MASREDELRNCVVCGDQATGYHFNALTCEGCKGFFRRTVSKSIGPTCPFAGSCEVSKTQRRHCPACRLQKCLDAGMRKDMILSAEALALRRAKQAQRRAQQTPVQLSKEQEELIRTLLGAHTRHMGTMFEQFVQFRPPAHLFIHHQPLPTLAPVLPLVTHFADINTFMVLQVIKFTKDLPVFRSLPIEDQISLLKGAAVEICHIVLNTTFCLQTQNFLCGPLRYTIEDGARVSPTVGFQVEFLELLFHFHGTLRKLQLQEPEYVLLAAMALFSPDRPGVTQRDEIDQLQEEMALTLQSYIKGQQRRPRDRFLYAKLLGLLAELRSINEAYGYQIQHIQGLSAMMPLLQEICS
Sequence of Peroxisome proliferator-activated receptor gamma (Homo sapiens) (P37231 whole entry, looked up): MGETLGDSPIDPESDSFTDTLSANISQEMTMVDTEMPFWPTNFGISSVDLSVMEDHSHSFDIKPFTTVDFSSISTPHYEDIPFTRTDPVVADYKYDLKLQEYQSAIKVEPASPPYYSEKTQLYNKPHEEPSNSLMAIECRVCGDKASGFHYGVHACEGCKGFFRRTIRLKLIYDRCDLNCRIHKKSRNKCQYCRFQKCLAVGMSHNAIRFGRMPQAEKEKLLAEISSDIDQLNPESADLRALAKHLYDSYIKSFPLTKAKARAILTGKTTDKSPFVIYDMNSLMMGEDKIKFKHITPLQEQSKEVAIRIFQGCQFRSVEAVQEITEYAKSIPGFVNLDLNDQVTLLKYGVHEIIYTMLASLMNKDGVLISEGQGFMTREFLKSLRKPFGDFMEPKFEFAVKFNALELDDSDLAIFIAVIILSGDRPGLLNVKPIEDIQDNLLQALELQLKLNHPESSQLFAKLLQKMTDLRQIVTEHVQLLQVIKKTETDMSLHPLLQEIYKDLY
Sequence of Hypoxia-inducible factor 1-alpha (Homo sapiens) (Q16665 whole entry, looked up): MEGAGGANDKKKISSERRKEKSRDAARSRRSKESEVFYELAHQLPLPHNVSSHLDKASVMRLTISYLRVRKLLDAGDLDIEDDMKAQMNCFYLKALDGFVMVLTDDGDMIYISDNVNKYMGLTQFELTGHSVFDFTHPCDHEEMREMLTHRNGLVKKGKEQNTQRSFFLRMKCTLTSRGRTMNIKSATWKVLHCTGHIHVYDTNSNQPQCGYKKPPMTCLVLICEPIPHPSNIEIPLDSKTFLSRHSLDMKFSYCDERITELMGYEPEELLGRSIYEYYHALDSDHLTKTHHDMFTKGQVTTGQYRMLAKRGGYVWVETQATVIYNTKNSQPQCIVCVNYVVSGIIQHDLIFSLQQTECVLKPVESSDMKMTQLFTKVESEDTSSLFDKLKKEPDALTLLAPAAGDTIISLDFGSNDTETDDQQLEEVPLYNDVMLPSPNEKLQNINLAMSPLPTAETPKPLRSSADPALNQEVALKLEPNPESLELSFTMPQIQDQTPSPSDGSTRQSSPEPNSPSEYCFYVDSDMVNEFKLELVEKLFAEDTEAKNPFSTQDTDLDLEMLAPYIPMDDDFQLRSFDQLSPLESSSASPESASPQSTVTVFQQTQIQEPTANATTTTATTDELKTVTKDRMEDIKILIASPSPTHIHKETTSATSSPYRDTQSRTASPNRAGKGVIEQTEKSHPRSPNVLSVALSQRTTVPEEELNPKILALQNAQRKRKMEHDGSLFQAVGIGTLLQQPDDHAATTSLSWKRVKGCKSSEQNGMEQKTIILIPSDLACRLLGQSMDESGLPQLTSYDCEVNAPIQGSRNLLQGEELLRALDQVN
Sequence of Nuclear receptor subfamily 4 group A member 2 (Homo sapiens) (P43354 whole entry, looked up, the tested form may be a part): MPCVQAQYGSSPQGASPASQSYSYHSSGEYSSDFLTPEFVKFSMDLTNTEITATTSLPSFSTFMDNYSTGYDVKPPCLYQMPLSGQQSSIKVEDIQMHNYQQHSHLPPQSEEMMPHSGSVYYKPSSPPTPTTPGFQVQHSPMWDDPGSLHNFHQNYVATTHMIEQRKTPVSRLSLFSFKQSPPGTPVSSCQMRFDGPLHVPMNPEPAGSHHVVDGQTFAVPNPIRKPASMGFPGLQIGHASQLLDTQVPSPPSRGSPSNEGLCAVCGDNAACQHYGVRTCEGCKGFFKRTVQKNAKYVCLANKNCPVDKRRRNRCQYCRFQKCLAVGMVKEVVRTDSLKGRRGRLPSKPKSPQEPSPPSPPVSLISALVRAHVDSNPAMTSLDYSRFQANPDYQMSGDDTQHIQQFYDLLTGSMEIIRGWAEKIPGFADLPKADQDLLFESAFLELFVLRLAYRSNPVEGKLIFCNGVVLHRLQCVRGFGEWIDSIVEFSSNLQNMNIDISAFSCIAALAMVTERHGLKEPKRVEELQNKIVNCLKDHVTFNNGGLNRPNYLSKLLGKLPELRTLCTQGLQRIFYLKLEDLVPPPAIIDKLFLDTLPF
Sequence of Bile acid receptor (Homo sapiens) (Q96RI1 whole entry, looked up, the tested form may be a part): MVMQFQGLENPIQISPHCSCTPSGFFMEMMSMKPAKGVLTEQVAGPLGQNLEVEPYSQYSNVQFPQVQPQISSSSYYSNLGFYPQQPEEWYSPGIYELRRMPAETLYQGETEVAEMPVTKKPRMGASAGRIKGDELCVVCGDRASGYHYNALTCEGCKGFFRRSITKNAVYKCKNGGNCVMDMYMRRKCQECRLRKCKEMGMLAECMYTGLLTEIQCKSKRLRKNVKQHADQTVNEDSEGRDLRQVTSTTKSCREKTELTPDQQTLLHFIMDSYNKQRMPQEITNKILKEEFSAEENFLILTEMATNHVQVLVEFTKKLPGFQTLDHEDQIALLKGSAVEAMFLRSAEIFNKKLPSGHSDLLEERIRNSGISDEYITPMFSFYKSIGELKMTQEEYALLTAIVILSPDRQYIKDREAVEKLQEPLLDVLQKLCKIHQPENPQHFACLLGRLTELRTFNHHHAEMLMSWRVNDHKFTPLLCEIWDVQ

Turning to `C=C(C)C(=O)OCC1CCCO1` (stereo not drawn), the call in [1], in [2], in [3], in [4], in [5] and in test [6] was inactive. Also, the result in test [7], in [8], in test [9] and in [10] was inactive.

As a reminder, the AC50 is the midpoint of the concentration-response curve, whichever way the signal moves. For `CCCCOC(=O)COc1ccc(Cl)cc1Cl`, the concentration at half-maximal activity (AC50) in [1] was 24.4 µM (active). For the same compound, the result in test [2], in test [3], in test [11], in [12], in test [13] and in test [14] was inactive. In addition, the result in test [15] and in [10] was inactive.

Turning to `OCCc1ccccn1`, the compound was called inactive in test [2], in test [16], in test [3], in test [11], in test [4] and in test [17]. Moreover, the result in test [18], in [7], in test [13], in test [19] and in test [14] was inactive.

Turning to `CCOc1ccc2c(c1)C(C)CC(C)(C)N2` (stereo not drawn), the compound was called inactive in [1], in test [16], in [3], in test [11], in [5] and in [18]. The outcome in test [7], in test [12] and in test [14] was inactive. The half-maximal activity concentration (AC50) in test [17] was 14.5 µM (active).

Consider `C=CN1CCCCCC1=O`, for which the compound was classed as inactive in [11], in test [20], in test [17], in test [6], in test [7] and in [19]. In addition, the compound was called inactive in test [14] and in [9].

As to `CCCCCCCCCC/C=C/C1CC(=O)OC1=O` (stereo not drawn), the compound was called inactive in [1], in test [2], in [11], in test [4], in test [5] and in test [17]. Besides, the result in test [18], in test [6], in test [7], in test [19], in [14] and in test [9] was inactive. Besides, the call in [15] was inactive. Besides, in [10], the concentration at half-maximal activity (AC50) was 64.1 µM (active).

`CCO[Si](OCC)(OCC)c1ccccc1`: the outcome in [1], in [2], in test [11], in test [20], in [4] and in test [18] was inactive. Besides, the call in [6], in test [8], in [14], in test [9] and in [10] was inactive.

Take `O=C1NC(=O)C2CC=CCC12` (stereo not drawn): the result in test [1], in test [7], in test [14], in test [9], in test [15] and in test [10] was inactive.

As for `CCCCCC1CCCC(=O)O1` (stereo not drawn), the compound was called inactive in test [1], in test [16], in [3], in [11], in test [20] and in test [4]. Moreover, the compound was classed as inactive in [5], in test [17], in test [6], in [7], in [12] and in test [14]. The compound was classed as inactive in test [15] and in test [10].

Values taken from PubChem BioAssay (EPA / NIEHS).
